About 1,400 (93%) of roughly 1,500 compounds were called active. Rule as the data show it: active = inhibition above about 9.5%; inactive = the rest. So high a share suggests a set chosen from earlier hits. The list is a sample of the results.
assay: PGV04 antibody small-molecule binding – biochemical, TR-FRET, distinct HIV envelope site, counter-screen for PG9 antibody binder project (AID 651604); settings: TR-FRET PGV04 antibody-gp120 binding, at 6.7 µM, hits give high values

| SMILES | inhibition |
| --- | --- |
| CC(=O)c1cc(C#N)c(SCC(=O)Nc2nccs2)nc1C | 51.4% (active) |
| CCOc1ccc(C(=O)COC(=O)c2ccc(-n3cnnn3)cc2)cc1 | 34% (active) |
| Cc1ccc(-n2ncc3c(=O)n(-c4ccc(C)c(C)c4)c(-c4ccco4)nc32)cc1 | 11.9% (active) |
| CCCCNC(=O)CSc1nc2n[nH]c(C)c2c(=N)n1-c1cccc(Cl)c1C | 63.2% (active) |
| COc1ccc(CCNC(=O)CSc2nc(-c3ccc(OC)c(OC)c3)ccc2C#N)cc1 | 38.1% (active) |
| CC(=O)c1sc2nc(SCC(=O)N3CCCCC3)[nH]c(=O)c2c1C | 32.7% (active) |
| Cc1ccc(-n2c(SCC(=O)NCCC3=CCCCC3)nc3n[nH]c(C)c3c2=N)cc1Cl | 27.8% (active) |
| CC(=O)c1sc(NC(=O)CCCOc2ccccc2C)nc1C | 29.6% (active) |
| C=CCn1c(=NC(=O)c2cccs2)sc2cc(NC(C)=O)ccc21 | 12.5% (active) |
| Cc1cc(Br)ccc1NC(=O)c1sc2ncn(CC(=O)N3CCN(c4ccccn4)CC3)c(=O)c2c1C | 15.6% (active) |
| S=c1[nH]c2ccccc2c2ccccc12 | 11.6% (active) |
| COc1cccc(-n2c(SCC(=O)c3c[nH]c4ccccc34)nc3ccccc3c2=O)c1 | 32.9% (active) |
| Cc1cccc(Nc2nc3c(S(=O)(=O)c4ccccc4)nnn3c3ccccc23)c1C | 34.2% (active) |
| O=C(Nc1c(Br)cc2c(c1Br)Cc1cc([N+](=O)[O-])ccc1-2)C(Cl)Cl | 79.2% (active) |
| COc1ccc(-c2csc(NC(=O)c3ccc(N4C(=O)CCC4=O)cc3)n2)cc1OC | 20.8% (active) |
| O=C(N=C1SC2CS(=O)(=O)CC2N1Cc1ccccc1)c1ccccc1 (stereo not drawn) | 46.9% (active) |
| O=C(Nc1cccc(S(=O)(=O)Nc2ccc(Cl)cc2)c1)c1ccc2c(c1)OCCO2 | 34.2% (active) |
| CCOc1ccc2cc(C#N)c(SCC(=O)OC)nc2c1 | 65.8% (active) |
| C=CCOc1cccc(C2C(C(=O)c3ccc(C)o3)=C(O)C(=O)N2CCCn2ccnc2)c1 (stereo not drawn) | 22.6% (active) |
| N#Cc1c(N)nc2c3c(sc(=N)c2c1N)NC(=O)CC3c1ccccc1Cl (stereo not drawn) | 37% (active) |
| CCOc1cc2ccccc2cc1C(=O)Nc1ccccn1 | 16.9% (active) |

| SMILES | inhibition |
| --- | --- |
| O=C1C(=O)N(CCN2CCOCC2)C(c2cccc(Cl)c2)/C1=C(/O)c1ccc2c(c1)OCO2 (stereo not drawn) | 42.7% (active) |
| N#Cc1c(-c2cccs2)nc(SCC(=O)c2ccc(Br)cc2)[nH]c1=O | 38.1% (active) |
| CCn1nnc2cc(C(=O)Nc3ccc(C(=O)OC(C)C)cc3)ccc21 | 37% (active) |
| CCCc1nc(SCC(=O)Nc2ccc(S(=O)(=O)N(C)C)cc2)c2ccccc2n1 | 41% (active) |
| Cc1cc2c(cc1C)N1C(=O)c3cc4ccccc4cc3NC(=O)C1C(=O)N2 (stereo not drawn) | 17% (active) |
| COCCCNc1nc2c(-c3cccc(C)c3)nnn2c2ccc(Cl)cc12 | 30.7% (active) |
| CCCOc1ccc(C2C(C(=O)c3ccc(C)o3)=C(O)C(=O)N2CCCn2ccnc2)cc1 (stereo not drawn) | 65.3% (active) |
| CC1(C)Cc2ccccc2-c2[nH]c(=S)[nH]c(=O)c21 | 7.23% (inactive) |
| O=C(O)CCCCCNc1ncnc2ccc(Br)cc12 | 30.4% (active) |
| Cc1ccc(-c2cc(C(=O)NCc3cn(C)nc3C)c3cc(Br)ccc3n2)cc1 | 25.8% (active) |
| O=C(Oc1ccccc1)Oc1ccc2c(c1)oc(=O)c1ccccc12 | 46.4% (active) |
| N#Cc1ccccc1NC(=O)c1cccc(COc2ccc(Cl)cc2Cl)c1 | 24.8% (active) |
| Cc1nc2cc(NC(=O)CSc3nc4c(C)cccc4cc3C#N)ccc2s1 | 59.1% (active) |
| COC(=O)C1=C(C)N(Cc2ccccc2C(F)(F)F)C(=NCc2ccc(OC)cc2)NC1c1cccc(C(F)(F)F)c1 (stereo not drawn) | 6.34% (inactive) |
| O=C(C1=C(O)C(=O)N(Cc2ccccc2)C1c1ccco1)c1ccco1 (stereo not drawn) | 39.4% (active) |
| O=C1COc2ccc(C(=O)COC(=O)c3ccccc3Cl)cc2N1 | 32.6% (active) |
| Cc1cc(C)cc(NC(=O)C2CCCN(S(=O)(=O)c3ccc4[nH]c(=O)ccc4c3)C2)c1 (stereo not drawn) | 34.2% (active) |
| COc1ccc(-n2nnnc2-c2nc3ccccc3s2)cc1 | 59.6% (active) |
| COc1cccc(-c2ccc(C#N)c(SCC(=O)NCCc3ccc(Cl)cc3)n2)c1 | 13% (active) |
| COc1ccc(-c2c(C)nn3c(N4CCC(C(=O)N5CCCCC5)CC4)cc(C)nc23)cc1OC | 12.2% (active) |
| Cc1nc(-c2ccccc2)sc1-c1nc(-c2ccccc2)ncc1S(=O)(=O)c1ccccc1 | 11.5% (active) |

| SMILES | inhibition |
| --- | --- |
| Cc1nc2nc(SCC(=O)c3ccccc3)[nH]c2cc1Br | 46.9% (active) |
| COC(=O)c1ccc(NC(=S)Nc2cccc(C)n2)cc1 | 16.1% (active) |
| O=C(O)CCC(=O)Nc1nc2ccc([N+](=O)[O-])cc2s1 | 5.74% (inactive) |
| Cn1c(=S)sc2ccc3ccccc3c21 | 15.2% (active) |
| COc1ccc(Cl)cc1NC(=O)Cn1nc(-c2ccc(C)cc2)n(C)c1=S | 26.6% (active) |
| CCn1c(SCC(=O)Nc2cccc(F)c2)nnc1-c1cc2cc(Br)ccc2o1 | 58.4% (active) |
| Fc1cc(F)c2nc(Nc3nc4c(F)cccc4s3)sc2c1 | 15.5% (active) |
| N#Cc1ccccc1Sc1ccccc1C(=O)OCC(=O)NC1CCCCC1 | 45.7% (active) |
| N#C/C=C1\Sc2ccccc2C(=O)N1CC(=O)N1CCN(S(=O)(=O)c2ccccc2)CC1 | 36.9% (active) |
| COCCNC(=O)c1cc2c(Br)ccc(Br)c2nc1N | 20.9% (active) |
| CCOC(=O)c1c(C)[nH]c(C(=O)OCC(=O)c2ccc(OC)cc2OC)c1C | 54.4% (active) |
| Cc1c(-c2ccccc2)nc(N)c(C#N)c1-c1cccs1 | 27.9% (active) |
| CC(C)OCCCNC(=O)c1cc(Sc2ccc(F)cc2)nc2ccccc12 | 28.9% (active) |
| COc1ccc(CC(=O)Nc2ccc(-c3nnc(-c4ccccc4)o3)cc2)cc1 | 24.6% (active) |
| O=C(NCc1ccc(Cl)cc1)c1cc2c(nc3sccn32)s1 | 30.7% (active) |
| CCOc1cccc(NC(=O)Cn2nc(-c3ccc4c(c3)OCCO4)ccc2=O)c1 | 25.3% (active) |
| COc1cccc(NS(=O)(=O)c2ccc3[nH]cc(C(=O)NCCCOC(C)C)c(=O)c3c2)c1 | 19.8% (active) |
| O=C(COC(=O)c1ccc2c(c1)OCCO2)NCc1ccccc1Cl | 33.7% (active) |
| CCc1ccc(NC(=O)CSc2nnc(-c3cnccn3)n2Cc2ccco2)cc1 | 29.1% (active) |
| C=CCn1c(=NC(=O)c2ccc(S(=O)(=O)N3CCCC3)cc2)sc2cc(NC(C)=O)ccc21 | 43% (active) |
| O=C(Nc1nnc(-c2ccccc2F)s1)c1ccccc1F | 36.9% (active) |

Source: PubChem BioAssay AID651604 (The Scripps Research Institute Molecular Screening Center, 2012)
